MITF primary: human MITF inhibition, primary screen; O75030; 650,000 compounds, 0.91% hits; AlphaScreen MITF homodimerization, bead proximity signal; inhibition, % at 2.6 µM; AID 1259374; in the data active means inhibition above about 50%;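 further: 0% = vehicle wells with protein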
Target sequence (O75030 whole entry, looked up): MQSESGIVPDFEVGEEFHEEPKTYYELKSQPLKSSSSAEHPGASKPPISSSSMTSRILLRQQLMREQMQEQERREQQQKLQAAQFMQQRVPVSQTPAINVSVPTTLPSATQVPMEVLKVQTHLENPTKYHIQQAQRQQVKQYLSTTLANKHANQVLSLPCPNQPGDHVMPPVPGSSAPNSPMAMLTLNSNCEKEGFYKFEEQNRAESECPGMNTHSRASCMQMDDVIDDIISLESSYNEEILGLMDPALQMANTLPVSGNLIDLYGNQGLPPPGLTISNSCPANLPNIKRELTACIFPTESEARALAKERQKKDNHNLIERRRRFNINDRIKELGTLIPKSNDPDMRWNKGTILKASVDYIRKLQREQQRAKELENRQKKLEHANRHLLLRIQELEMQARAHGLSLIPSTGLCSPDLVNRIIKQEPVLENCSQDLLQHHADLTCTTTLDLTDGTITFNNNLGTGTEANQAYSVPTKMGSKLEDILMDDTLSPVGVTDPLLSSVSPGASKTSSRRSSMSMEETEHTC
GPR151 ag: activates the human receptor GPR151. Q8TDV0. PathHunter beta-arrestin GPR151 cells, luminescence. activation, % at 11.2 µM. 650,000 compounds, 1% hits. AID 1508602; in the data active means activation above about 4.9%;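 further: 0% = median of compound wells and 100% = cells with positive control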
FBW7 act: activators of human E3 ligase FBW7. Q969H0. AlphaScreen FBW7–phospho-cyclin E peptide binding, activator screen. normalized activity (activation), % at 26.1 µM. 650,000 compounds, 0.13% hits. AID 1259310; in the data active means normalized activity above about 1.9%;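 further: purified mutant Fbw7 with reduced substrate affinity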
TEAD-YAP block: TEAD-YAP interaction inhibition; 640,000 compounds, 1.4% hits; HEK-TIYL cells, TEAD-Gal4/YAP UAS-luciferase luminescence; inhibition, % at 9.12 µM; in the data active means inhibition above about 32%;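 further: 0% = median of test compound wells and 100% = reference inhibitor wells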
GPR151 confirm: confirmation of human GPR151 activators | shares compounds with GPR151 ag | GPR151 PathHunter beta-arrestin cells, luminescence, 90 min; % of EA-reagent control over plate median | activation, % at 11.2 µM | 6,700 tested, under 10 active;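 active means mean percent activation across replicates above the confirmation screen cutoff of 4.91%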
GPR119 ag: GPR119 activation, counter-screen for GPR151 activators. GPR119 PathHunter beta-arrestin cells, luminescence, 90 min; 0 = compound-well median, 100 = enzyme-acceptor control. activation, % at 11.2 µM. 6,700 compounds, 0.3% hits. shares compounds with GPR151 ag;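 active means mean percent activation in the counterscreen above 29.09%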;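 further: counterscreen on off-target GPR119 to flag nonselective hits from the GPR151 activator screen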
* = called active by the depositor; · = no result given; ! = not confirmed by another sample. Sampled rows, rich in hits. Any-hit rate of the full collection: about 3.5%.

SMILES | MITF primary | GPR151 ag | FBW7 act | TEAD-YAP block | GPR151 confirm | GPR119 ag
CC(C)N(CCNc1nc(NCCN2CCOCC2)nc2c1ncn2Cc1ccc(C(F)(F)F)cc1)C(C)C | 0 | 6.4* | 0 | -1 | 0 | -3
O=C(O)CCC/C=C/C[C@@H]1[C@@H](/C=C/[C@@H](O)COc2cccc(C(F)(F)F)c2)[C@H](O)C[C@@H]1O | 2 | 5.1* | · | · | 2 | 8
CC(C)[C@H](O)C(=O)N1CCN(c2ccc3[nH]ncc3c2)CC1 | 24 | -1 | 0 | 0 | · | ·
COc1ccc(OCc2cc(C(=O)N3CCCCC3CO)no2)c(Cl)c1 (centres undefined) | 9 | 1 | 0 | -42 | · | ·
CCn1c(NC2CCCCC2)nc2ccccc21 | 19 | 1 | 0 | 9 | · | ·
Cn1c(=O)[nH]c(=O)c2c1nc(N1CCC(C(N)=O)CC1)n2CCSc1ncccn1 | 2 | 0 | 0 | 7 | · | ·
CCCCNC(=O)NS(=O)(=O)c1ccc(C)cc1 | 15 | 6.1*! | 0 | 0 | 0 | 2
CC1Oc2ccccc2C=C1C1/C(=C(\O)c2ccccc2)C(=O)C(=O)N1CCCN(C)C (centres undefined) | -3 | 12* | 0 | 4 | 1 | -3
COc1cc(NC(=O)CSc2ccc(C(=O)O)cn2)ccc1-n1cnnn1 | 8 | 8.2* | 0 | 10 | 0 | 3
COc1ccc(/C=N/NC(=O)CNc2ccc3ccccc3c2)cc1OC | 11 | 5.9* | 0 | -4 | 0 | -3
COc1ccc(Cl)cc1C(=O)Nc1c2c(nn1-c1ccc(C)cc1C)CS(=O)(=O)C2 | 11 | 5.3* | 0 | -3 | 1 | 2
Cc1ccc(S(=O)(=O)N(C)CC(=O)OCC(=O)N2CCCC2=O)cc1 | 11 | 0 | 0 | 7 | · | ·
Cc1ccc(CCNC(=O)CN2CCN(Cc3cccc(C)c3)C2=O)cc1 | -4 | 5.5* | 0 | 8 | 0 | -12
COc1ccc(C2CC(=O)C3=C(C2)Nc2ccccc2N(C(C)=O)C3c2ccc(C(C)(C)C)cc2)cc1 (centres undefined) | 1 | 0 | 0 | 10 | · | ·
COc1ccc(/C=N/NC(=O)CNC(=O)c2ccccc2Br)cc1 | 3 | -1 | 0 | 0 | · | ·
C/C(=C/c1ccccc1)C(=O)Nc1ccc(S(N)(=O)=O)cc1 | -3 | 5.0* | 0 | -44 | 0 | -8
COc1ccc(C)cc1N(CC(=O)NCCC(C)C)C(=O)c1snc(C(N)=O)c1N | -23 | 11* | 0 | -2 | 1 | 5
CCOc1ccc(C=Nc2ccc(C(C)=O)cc2)c(O)c1 | 5 | 5.6* | 0 | -32 | -1 | -13
COCCNC(=O)c1ccc(/C=C2\Oc3ccccc3N(C)C2=O)cc1 | -20 | 11* | 1 | -5 | -1 | 12
CCNC(=O)CNS(=O)(=O)c1ccc(I)cc1 | -1 | 1 | 0 | 8 | · | ·
CC(=O)c1ccc(NC(=O)CSc2ccc3nnc(-c4ccc(F)cc4)n3n2)cc1 | -3 | -1 | 0 | 8 | · | ·
CCCNc1nc(Nc2cc(OC)c(OC)c(OC)c2)nc2c1ncn2CCN1CCCC1=O | 12 | 2 | 0 | 9 | · | ·
COc1ccc(CCN2C(=O)c3ccc(Oc4ccc(Nc5ncnc6ccccc56)cc4)cc3C2=O)cc1OC | 18 | 6.6* | 0 | 97* | 3 | 26
CCCCOc1ccc(OCCCC)c2c1NC1(N2)C(=O)Nc2ccc([N+](=O)[O-])cc21 | 5 | 5.1* | 0 | -9 | 1 | 2
CC(=O)N/N=C(\C)CC(=O)Nc1ccc2c(c1)OCCO2 | -1 | 0 | 0 | -2 | · | ·
SMILES | MITF primary | GPR151 ag | FBW7 act | TEAD-YAP block | GPR151 confirm | GPR119 ag
NC(=O)NC(CC(=O)O)c1ccc(Cl)cc1 (centres undefined) | -6 | 7.7* | 0 | 9 | 0 | -4
O=C(NCCN1CCOCC1)c1ccc2nc(N3CCN(Cc4ccc5c(c4)OCO5)CC3)sc2c1 | -8 | 6.8* | 0 | 9 | 0 | -4
COc1ccc(Cl)cc1-n1c(=S)sc2c(=O)[nH]c(SCC(=O)NC3CCCC3)nc21 | -5 | -1 | 0 | -1 | · | ·
CCOC(=O)c1c(C)n(C)c2ccc(OCC(O)Cn3nnc4ccccc43)cc12 (centres undefined) | 12 | 6.0* | 0 | 12 | 0 | 4
O=C(CSc1cn(CCNC(=O)c2ccccc2)c2ccccc12)NCC1CCCO1 (centres undefined) | -18 | 0 | 0 | -6 | · | ·
COc1ccc(-c2noc(CSc3nc(N)c(-c4ccccc4)c(=O)[nH]3)n2)cc1OC | -11 | 5.7* | 0 | 6 | 0 | -1
O=C1CCCN1CCn1cnc2c(NC3CC3)nc(Nc3ccncc3)nc21 | 0 | 12* | 0 | 1 | 0 | -3
COc1cc(NC(=O)CSc2ccc(C(=O)O)cn2)cc(OC)c1 | -1 | 0 | 0 | -11 | · | ·
C#C[C@]1(O)CC[C@H]2[C@@H]3CCc4cc(O)ccc4[C@H]3CC[C@@]21C | -5 | 2 | 0 | · | · | ·
C#C[C@]1(O)CC[C@H]2[C@@H]3CCC4=Cc5oncc5CC4(C)[C@H]3CCC21C (some centres undefined) | 1 | 5.5*! | 0 | -15 | 1 | -2
CCN(CC)c1cc(NCCO)c([N+](=O)[O-])c2nonc12 | 16 | 5.9* | 0 | 5 | -1 | -12
CCOc1ccc(C=Nc2ccc(C(=O)O)cc2)c(O)c1 | 14 | -1 | 0 | -13 | · | ·
O=C(Nc1ccc(Cl)c(Cl)c1)OCc1ccco1 | 4 | 6.0* | 0 | -15 | 1 | 0
CC(C)N(CCNC(=O)c1cccc(Nc2ccccn2)n1)C(C)C | 6 | 3 | 0 | 1 | · | ·
COc1ccc(/C=N/NC(=O)c2ccccc2[N+](=O)[O-])cc1OC | 1 | 1 | 0 | -13 | · | ·
O=C(Nc1c2c(nn1-c1ccc(F)cc1)CS(=O)(=O)C2)C1(c2ccc(Cl)cc2)CCCC1 | -16 | 5.1* | 0 | -13 | 0 | 6
COc1ccc(OCc2cc(C(=O)N[C@H]3CCCCNC3=O)no2)c(Cl)c1 | 1 | 5.0* | 0 | -47 | 0 | 0
N#C/C(=C\c1ccccc1C(F)(F)F)C(N)=S | -7 | -1 | 0 | 11 | · | ·
Cc1nnc(SCC(=O)Nc2sc3c(c2C#N)CCC3)s1 | 0 | 0 | 0 | 0 | · | ·
COc1ccc(/C=N/NC(=O)CNC(=O)c2ccccc2Br)cc1OC | 6 | 7.6* | 0 | 3 | 0 | -4
CC(C)N(C(=O)Cn1cc(SCC(=O)NCC2CCCO2)c2ccccc21)C(C)C (centres undefined) | -1 | 12* | 0 | 2 | 0 | -2
O=C1C(Nc2ccc3c(c2)OCCO3)=CC(c2ccccc2)N1c1ccc2c(c1)OCCO2 (centres undefined) | 11 | 4 | 1 | -8 | · | ·
CC(=O)c1ccc(NC(=O)CSc2ccc3nnc(-c4ccc(C)cc4)n3n2)cc1 | 12 | 5.8* | 0 | 6 | -1 | 8

Compound activity: PubChem, The Scripps Research Institute Molecular Screening Center
